Only some compounds are listed: those with a hit (about 1.2% of all), similar ones and a draw of the others.
RGS8-Gao = RGS8-Galphao binding modulators, primary screen, biochemical, multiplexed bead flow cytometry. response (percent of control binding), % at 10 µM. actives 0.34% (n = 220,000). Guanine nucleotide-binding protein G(o) subunit alpha (Homo sapiens), P09471. actives lie on both sides; in the data active = response below about 60% or above about 140%; inactive = in between;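 note: Galphao activated as the GDP aluminium fluoride complex binding bead-coupled RGS8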
GSH bead fluor = compound fluorescence on glutathione beads, profiling panel, artefact control, biophysical, 488/530 nm, flow cytometry | GSH beads flow cytometry, compound fluorescence 488/530 nm; active compounds read high | fluorescence (KMESF) at 10 µM | actives 0.25% (n = 190,000) | AID 1776, 2009; in the data active = fluorescence above about 89;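 note: glutathione beads carrying GST-tagged Bcl family fusion proteins plus one bare bead set; values are compound well signal with DMSO vehicle wells as background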
RGS4-Gao reg = modulators of RGS4 binding to Galphao, primary screen, biochemical, multiplexed bead flow cytometry; Guanine nucleotide-binding protein G(o) subunit alpha (Homo sapiens), P09471; actives lie on both sides; binding response (% of control), % at 10 µM; actives 0.33% (n = 220,000); AID 1415, 2008; in the data active = binding response below about 49% or above about 150%; inactive = in between;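 note: fluorescent Galphao activated with aluminum fluoride binding bead-coupled RGS4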
Avidin bead fluor = green autofluorescence of compounds with avidin beads – biophysical, 488/530 nm, flow cytometry, artefact control, profiling panel | compound fluorescence 488/530 nm; active compounds read high | fluorescence (KMESF) at 10 µM | actives 0.38% (n = 220,000) | AID 1775, 2009; in the data active = fluorescence above about 47
RGS7-Gao reg = RGS7-Galphao binding modulators, primary screen, biochemical, multiplexed bead flow cytometry | Guanine nucleotide-binding protein G(o) subunit alpha (Homo sapiens), P09471 | actives lie on both sides | binding response (% of control), % at 10 µM | actives 0.35% (n = 220,000) | AID 1439, 2008; in the data active = binding response below about 49% or above about 150%; inconclusive = no clear call, values can overlap the other calls; inactive = in between;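 note: fluorescent Galphao held in activated GDP-AlF4 state binding bead-coupled RGS7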
RGS16-Gao HTS = modulators of RGS16 binding to Galphao, primary screen, biochemical, human proteins, multiplexed bead flow cytometry. Regulator of G-protein signaling 16 (Homo sapiens) + Guanine nucleotide-binding protein …. binding response (% of control), % at 10 µM. actives 0.38% (n = 220,000). bead-based flow cytometry RGS16-Galphao binding, fluorescence; actives lie on both sides;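 note: Galphao activated by GDP with aluminum fluoride before binding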
RGS-Gao = modulators of RGS–Galpha-o binding, primary screen, biochemical, multiplexed beads, flow cytometry, RGS4/7/8/16/19 | shares compounds with RGS16-Gao HTS | multiplexed bead flow cytometry | RGS4–Galpha-o binding response, % at 10 µM | actives 99% (n = 1,600) | AID 1504, 2009;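 note: fluorescently labeled Galpha-o bound to GDP with aluminium fluoride binding biotinylated RGS beads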
Target sequence (P09471 whole entry, looked up): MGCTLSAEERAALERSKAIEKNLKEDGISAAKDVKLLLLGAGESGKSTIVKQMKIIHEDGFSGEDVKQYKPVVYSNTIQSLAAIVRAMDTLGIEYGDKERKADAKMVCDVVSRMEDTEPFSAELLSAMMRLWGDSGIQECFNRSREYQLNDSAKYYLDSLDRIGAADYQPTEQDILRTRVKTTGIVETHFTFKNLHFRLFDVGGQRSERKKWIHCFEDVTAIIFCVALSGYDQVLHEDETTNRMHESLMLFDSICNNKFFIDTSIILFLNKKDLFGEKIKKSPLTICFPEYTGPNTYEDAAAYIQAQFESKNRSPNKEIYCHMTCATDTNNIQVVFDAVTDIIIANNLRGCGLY
Target sequence (P49798 whole entry, looked up): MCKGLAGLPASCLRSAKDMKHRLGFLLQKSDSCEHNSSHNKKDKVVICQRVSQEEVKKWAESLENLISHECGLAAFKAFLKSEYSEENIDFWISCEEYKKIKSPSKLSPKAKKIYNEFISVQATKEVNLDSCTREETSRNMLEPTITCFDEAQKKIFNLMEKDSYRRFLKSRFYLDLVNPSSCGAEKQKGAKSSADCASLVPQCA
Avidin counter = disruption of biotin probe capture by avidin, counter-screen for RGS protein interaction modulators, biochemical, flow cytometry, bead-based; streptavidin beads, fluorescein-biotin binding; inhibition, % at 10 µM; AID 1783, 2009; 1,700 tested, under 10 active; shares compounds with RGS16-Gao HTS;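 active = inhibition above 50%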;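 note: median green fluorescence of gated singlet beads compared with DMSO control wells; 0% = DMSO wells and 100% = complete loss of bead fluorescence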
RGS8-Gao confirm = RGS8-Galphao binding modulators, confirmation, biochemical, multiplexed bead flow cytometry, single concentration; shares compounds with RGS16-Gao HTS; bead-based flow cytometry RGS8-Galphao binding, fluorescence; actives lie on both sides; binding response (% of control), % at 10 µM; actives 3% (n = 1,700); AID 1836, 2009; in the data active = binding response below about 72% or above about 130%; inactive = in between;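 note: Galphao activated as GDP AlF4 complex before binding bead RGS8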
RGS7-Gao confirm = RGS7-Galphao binding modulators, confirmation, biochemical, multiplexed bead flow cytometry, single concentration; shares compounds with RGS16-Gao HTS; bead-based flow cytometry RGS7-Galphao binding; actives lie on both sides; response (percent of control binding), % at 10 µM; actives 7.8% (n = 1,700); AID 1837, 2009; in the data active = response below about 75% or above about 130%; inactive = in between;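 note: fluorescent Galphao activated with GDP and aluminum fluoride binding bead-coupled RGS7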
RGS16-Gao single = modulators of RGS16-Galphao protein binding, confirmation, biochemical, single concentration, multiplexed bead flow cytometry; shares compounds with RGS16-Gao HTS; response (% of control binding), % at 10 µM; actives 4% (n = 1,700); bead-based flow cytometry; actives lie on both sides; in the data active = response below about 74% or above about 130%; inactive = in between;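 note: Galphao activated as the GDP aluminium fluoride complex binding bead-coupled RGS16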
RGS4-Gao confirm = modulators of RGS4-Galphao protein binding, confirmation, biochemical, single concentration, multiplexed bead flow cytometry. shares compounds with RGS16-Gao HTS. actives lie on both sides. binding response (% of control), % at 10 µM. actives 4% (n = 1,700). AID 1840, 2009; in the data active = binding response below about 74% or above about 130%; inactive = in between
RGS19-Gao conf = regulators of RGS19-Galphao binding, confirmation, biochemical, single point, multiplexed bead flow cytometry | shares compounds with RGS16-Gao HTS | bead-based flow cytometry RGS19-Galphao binding; actives lie on both sides | response (percent of control binding), % at 10 µM | actives 5% (n = 1,700) | AID 1841, 2009; in the data active = response below about 50% or above about 160%; inactive = in between;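 note: 100% = no compound control and 0% = blank background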
* = called active by the depositor; ? = inconclusive; . = no result shown; [ ] = another dose, or the depositor's remark. Unless noted, the rule behind the calls is not given here.

SMILES | RGS8-Gao | GSH bead fluor | RGS4-Gao reg | Avidin bead fluor | RGS7-Gao reg | RGS16-Gao HTS | RGS-Gao | Avidin counter | RGS8-Gao confirm | RGS7-Gao confirm | RGS16-Gao single | RGS4-Gao confirm | RGS19-Gao conf
O=C(Nc1ccc(Cl)cc1)Nc1cc([N+](=O)[O-])ccc1F | 101 | 9 | 98 | 4 | 98 | 103 | . | . | . | . | . | . | .
CCC(C)Sc1nc(O)cc(=O)[nH]1 (stereo unspecified) | 89 | 21 | 110 | 239* | 248*[activator] | 131 | 110* | 2 | 98 | 104 | 100 | 101 | 88
O=C1c2ccccc2C(=O)N1CN(C(=O)c1ccccc1)c1ccc(O)cc1 | 102 | 13 | 100 | 9 | 97 | 102 | . | . | . | . | . | . | .
CCCN(CCC)c1nc(N(CCC)CCC)[nH]c(=O)n1 | 20* | 17 | 16* | 1 | 5.2* | 9.2* | . | 1 | 99 | 99 | 98 | 99 | 97
Cc1cc(Oc2ccc(C#N)cc2)nc(N2CCOCC2)n1 | 55* | 12 | 41* | 24 | 43* | 45 | . | 0 | 100 | 84 | 97 | 89 | 107
Cc1cccc(NNC(N)=S)c1C | 99 | 19 | 98 | 6 | 93 | 98 | . | . | . | . | . | . | .
CCC(=O)Nc1sc2c(c1C(N)=O)CCC2 | 12* | 22 | 16* | -2 | 7.2* | -7.4* | . | -1 | 107 | 102 | 108 | 101 | 107
O=C(CSc1ccc2ccccc2n1)NCc1ccc2c(c1)OCO2 | 14* | 11 | 21* | 0 | ? | 11* | . | -4 | 103 | 107 | 106 | 102 | 101
O=C(NCc1ccco1)c1ccc2snnc2c1 | 100 | 30 | 114 | 187* | 188*[activator] | 102 | 114* | -2 | 102 | 107 | 101 | 99 | 93
